Among the data in PubChem BioAssay AID743088 (The Scripps Research Institute Molecular Screening Center, 2013) are inhibition of binding values, retold here.

Unmarked numbers belong to inactive results.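 Rule for the calls: active = binding inhibited by at least 50%, or stimulated by at least 50%, shown as inhibition of -50% or lower; inactive = the rest.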

The subject of the experiment is Imidazoline I2 Central. In words: radioligand displacement at 30 receptors – biochemical, Panlabs HitProfilingScreen, selectivity assay for AVPR1a antagonist project, profiling panel (AID 743088). The conditions noted are these: 30 targets, at 10 µM, active compounds read high. (Loss of bound radioactivity is the signal in a displacement assay; it reports binding, not function.)

Take `O=C(C1CCN(c2ccc(Cl)cn2)CC1)N(CC1CC1)c1ccc(Cl)cc1`: the inhibition of binding is 27%.
